Common to all, as to details: mRNA level, 48 h; actives raise or lower the signal
Read-out in experiment [1]: flavin-containing dimethylaniline monooxygenases 3 (FMO3), FMO3 (gene 2328)
The experiment in a line: LTEA_HepaRG_FMO3: Life Technologies and Expression Analysis (LTEA) Assay for flavin-containing dimethylaniline monooxygenases 3 (FMO3) using HepaRG (AID 2283453). The method, boiled down:
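Differentiated HepaRG cells in serum-free induction medium, exposed 48 h in duplicate to 8 half-log concentrations up to 100 uM in 0.5% DMSO. FMO3 mRNA by qRT-PCR, normalized to ACTB, GAPDH, POLR2A; bidirectional fit vs DMSO.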

Read-out in experiment [2]: Cytochrome P450 (CYP1A1), CYP1A1 (gene 1543)
As to the kind of experiment: LTEA_HepaRG_CYP1A1: Life Technologies and Expression Analysis (LTEA) Assay for Cytochrome P450 (CYP1A1) using HepaRG (AID 2283454). In a few lines: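 Differentiated human HepaRG cells, after 48 h plating, exposed in duplicate for 48 h in serum-free induction medium to 8 half-log concentrations up to 100 uM in 0.5% DMSO. CYP1A1 mRNA by qRT-PCR, normalized to ACTB/GAPDH/POLR2A; bidirectional fit versus DMSO.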

Read-out in experiment [3]: CFLAR gene, CFLAR (gene 8837)
The experiment in a line: LTEA_HepaRG_CFLAR: Life Technologies and Expression Analysis (LTEA) Assay for CFLAR gene using HepaRG (AID 2283455). In a few lines:
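HepaRG, 48 h exposure, 8-pt conc-response (100 uM top, half-log), 0.5% DMSO vehicle, duplicates. CFLAR expression by qRT-PCR; ACTB/GAPDH/POLR2A normalization; gain or loss fit vs DMSO baseline.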

Read-out in experiment [4]: Forkhead box O1 (FOXO1), FOXO1 (gene 2308)
As to the kind of experiment: LTEA_HepaRG_FOXO1: Life Technologies and Expression Analysis (LTEA) Assay for Forkhead box O1 (FOXO1) using HepaRG (AID 2283456). In a few lines: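 Readout is FOXO1 transcript level by multiplexed qRT-PCR against three housekeeping genes, curve-fitted in both directions relative to 0.5% DMSO vehicle. Human HepaRG cultures received chemicals for 48 h, up to 100 uM in half-log steps.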

Read-out in experiment [5]: growth arrest and DNA damage 45 (GADD45A), GADD45A (gene 1647)
The experiment in a line: LTEA_HepaRG_GADD45A: Life Technologies and Expression Analysis (LTEA) Assay for growth arrest and DNA damage 45 (GADD45A) using HepaRG (AID 2283458). In a few lines: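 Cells plated and cultured 48 h, switched to serum-free induction medium, then dosed for 48 h (100 uM top, half-log dilutions, 0.5% DMSO). RNA was isolated and transcript measured by Fluidigm qRT-PCR.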

Read-out in experiment [6]: Forkhead box O3 (FOXO3), FOXO3 (gene 2309)
The experiment in a line: LTEA_HepaRG_FOXO3: Life Technologies and Expression Analysis (LTEA) Assay for Forkhead box O3 (FOXO3) using HepaRG (AID 2283459). In a few lines: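 HepaRG, 48 h post-dose; 8 conc., half-log from 100 uM, 0.5% DMSO, duplicates; serum-free induction medium. Readout: FOXO3 mRNA, TaqMan qRT-PCR, housekeeping-normalized. Bidirectional curve fit vs DMSO baseline.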

Read-out in experiment [7]: ABC Transporter (ABCB1), ABCB1 (gene 5243)
As to the kind of experiment: LTEA_HepaRG_ABCB1: Life Technologies and Expression Analysis (LTEA) Assay for ABC Transporter (ABCB1) using HepaRG (AID 2283460). The method, boiled down: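 Expression of ABCB1 was quantified by qRT-PCR against three housekeeping genes after human HepaRG cultures received test chemicals for 48 hours. Concentrations spanned eight half-log steps topping at 100 uM in 0.5% DMSO; gain or loss of signal was fitted relative to vehicle.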

Read-out in experiment [8]: growth arrest and DNA damage 45 (GADD45B), GADD45B (gene 4616)
As to the kind of experiment: LTEA_HepaRG_GADD45B: Life Technologies and Expression Analysis (LTEA) Assay for growth arrest and DNA damage 45 (GADD45B) using HepaRG (AID 2283461). In a few lines:
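Differentiated human HepaRG cells in serum-free induction medium exposed 48 h in duplicate to eight concentrations, top 100 uM, half-log steps, 0.5% DMSO. GADD45B mRNA by TaqMan qRT-PCR, normalized to ACTB, GAPDH, POLR2A; bidirectional fit versus DMSO.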

Read-out in experiment [9]: ABC Transporter (ABCC3), ABCC3 (gene 8714)
As to the kind of experiment: LTEA_HepaRG_ABCC3: Life Technologies and Expression Analysis (LTEA) Assay for ABC Transporter (ABCC3) using HepaRG (AID 2283462). The method, boiled down:
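Differentiated human HepaRG cells exposed 48 h in serum-free induction medium, 0.5% DMSO vehicle, 8-point half-log series to 100 uM in duplicate. ABCC3 mRNA by qRT-PCR, normalised to ACTB, GAPDH, POLR2A; bidirectional fit vs DMSO.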

Read-out in experiment [10]: ABC Transporter (ABCB11), ABCB11 (gene 8647)
As to the kind of experiment: LTEA_HepaRG_ABCB11: Life Technologies and Expression Analysis (LTEA) Assay for ABC Transporter (ABCB11) using HepaRG (AID 2283463). In a few lines:
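ABCB11 transcript levels are read by Fluidigm TaqMan qRT-PCR after 48 h chemical treatment of human HepaRG cells. Concentrations span 100 uM downward in half-log steps with 0.5% DMSO; gain or loss is fitted against DMSO controls.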

Read-out in experiment [11]: ABC Transporter (ABCC2), ABCC2 (gene 1244)
The experiment in a line: LTEA_HepaRG_ABCC2: Life Technologies and Expression Analysis (LTEA) Assay for ABC Transporter (ABCC2) using HepaRG (AID 2283464). The method, boiled down: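 Differentiated HepaRG cells in serum-free induction medium exposed 48 h to eight half-log concentrations up to 100 uM, 0.5% DMSO, in duplicate. ABCC2 mRNA measured by qRT-PCR (TaqMan, Fluidigm), normalized to ACTB, GAPDH and POLR2A. Fitted in both directions against DMSO.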

Read-out in experiment [12]: Broad substrate specificity ATP-binding cassette transporter ABCG2 (Homo sapiens) (UniProt Q9UNQ0)
The experiment in a line: LTEA_HepaRG_ABCG2: Life Technologies and Expression Analysis (LTEA) Assay for ABC Transporter (ABCG2) using HepaRG (AID 2283465). The method, boiled down: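 Read-out is ABCG2 mRNA induction or loss quantified by qRT-PCR after 48 h chemical treatment of human HepaRG cells, normalized to three housekeeping genes. Concentrations reached 100 uM top in half-log steps; fitting was bidirectional against 0.5% DMSO.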

Read-out in experiment [13]: ATP-citrate lyase (ACLY), ACLY (gene 47)
The experiment in a line: LTEA_HepaRG_ACLY: Life Technologies and Expression Analysis (LTEA) Assay for ATP-citrate lyase (ACLY) using HepaRG (AID 2283466). The method, boiled down: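 HepaRG, 48 h exposure, 8-pt half-log dilutions (top 100 uM), 0.5% DMSO. Readout: ACLY mRNA, TaqMan qRT-PCR, housekeeping-normalized (ACTB/GAPDH/POLR2A). Bidirectional curve fit vs DMSO.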

Read-out in experiment [14]: Alkaline Phosphatase, Placental (ALPP) gene, ALPP (gene 250)
As to the kind of experiment: LTEA_HepaRG_ALPP: Life Technologies and Expression Analysis (LTEA) Assay for Alkaline Phosphatase, Placental (ALPP) gene using HepaRG (AID 2283468). The method, boiled down:
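HepaRG cells plated 48 h, then exposed in duplicate for 48 h in serum-free induction medium to 8-point half-log series from 100 uM in 0.5% DMSO. ALPP mRNA by TaqMan qRT-PCR, normalized to ACTB/GAPDH/POLR2A; bidirectional fit versus DMSO.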

Read-out in experiment [15]: Bcl-2 (BAD) gene, BAD (gene 572)
As to the kind of experiment: LTEA_HepaRG_BAD: Life Technologies and Expression Analysis (LTEA) Assay for Bcl-2 (BAD) gene using HepaRG (AID 2283469). The method, boiled down:
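BAD transcript change, measured by qRT-PCR against three housekeeping genes and fitted in both directions relative to 0.5% DMSO, after 48 h chemical treatment of human HepaRG liver cells at concentrations up to 100 uM.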

Read-out in experiment [16]: Bcl-2 (BAX) gene, BAX (gene 581)
As to the kind of experiment: LTEA_HepaRG_BAX: Life Technologies and Expression Analysis (LTEA) Assay for Bcl-2 (BAX) gene using HepaRG (AID 2283470). The method, boiled down: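 HepaRG (human liver), 48 h exposure, duplicate wells. 8-pt curve, half-log from 100 uM, 0.5% DMSO. BAX transcript by TaqMan qRT-PCR; ACTB/GAPDH/POLR2A normalization; gain or loss vs DMSO baseline.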

Read-out in experiment [17]: adenosine kinase (ADK) gene, ADK (gene 132)
As to the kind of experiment: LTEA_HepaRG_ADK: Life Technologies and Expression Analysis (LTEA) Assay for adenosine kinase (ADK) gene using HepaRG (AID 2283471). In a few lines: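 ADK expression quantified by qRT-PCR, normalised to three housekeeping genes, after 48 h exposure of HepaRG cells to eight concentrations (top 100 uM, half-log steps, duplicate, 0.5% DMSO). Up- or down-regulation fitted relative to vehicle.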

Read-out in experiment [18]: Alpha-fetoprotein (AFP) gene, AFP (gene 174)
The experiment in a line: LTEA_HepaRG_AFP: Life Technologies and Expression Analysis (LTEA) Assay for Alpha-fetoprotein (AFP) gene using HepaRG (AID 2283472). In a few lines:
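HepaRG, single lot; 48 h post-plating -> serum-free induction medium; cpd 8-pt, 100 uM top, half-log, 0.5% DMSO, duplicate, 48 h. RNA -> qRT-PCR AFP, norm ACTB/GAPDH/POLR2A. Bidirectional fit vs DMSO.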

Read-out in experiment [19]: Peroxisomal acyl-coenzyme A oxidase 1 (ACOX1) gene, ACOX1 (gene 51)
The experiment in a line: LTEA_HepaRG_ACOX1: Life Technologies and Expression Analysis (LTEA) Assay for Peroxisomal acyl-coenzyme A oxidase 1 (ACOX1) gene using HepaRG (AID 2283467). The method, boiled down:
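Measured by qRT-PCR against three housekeeping genes: ACOX1 transcript change in human HepaRG cells after 48 h dosing. Concentrations ran up to 100 uM in half-log steps. Curves were fitted bidirectionally relative to 0.5% DMSO.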

The AC50 is the concentration giving half of the maximal activity seen.

Calls of active or inactive are those of the source. Rule for the calls: active = hit-call score of the fitted dose curve at least 0.9, where 1 is the maximum; inactive = score below 0.9.

Broad substrate specificity ATP-binding cassette transporter ABCG2 (Homo sapiens), sequence (Q9UNQ0 whole entry, looked up): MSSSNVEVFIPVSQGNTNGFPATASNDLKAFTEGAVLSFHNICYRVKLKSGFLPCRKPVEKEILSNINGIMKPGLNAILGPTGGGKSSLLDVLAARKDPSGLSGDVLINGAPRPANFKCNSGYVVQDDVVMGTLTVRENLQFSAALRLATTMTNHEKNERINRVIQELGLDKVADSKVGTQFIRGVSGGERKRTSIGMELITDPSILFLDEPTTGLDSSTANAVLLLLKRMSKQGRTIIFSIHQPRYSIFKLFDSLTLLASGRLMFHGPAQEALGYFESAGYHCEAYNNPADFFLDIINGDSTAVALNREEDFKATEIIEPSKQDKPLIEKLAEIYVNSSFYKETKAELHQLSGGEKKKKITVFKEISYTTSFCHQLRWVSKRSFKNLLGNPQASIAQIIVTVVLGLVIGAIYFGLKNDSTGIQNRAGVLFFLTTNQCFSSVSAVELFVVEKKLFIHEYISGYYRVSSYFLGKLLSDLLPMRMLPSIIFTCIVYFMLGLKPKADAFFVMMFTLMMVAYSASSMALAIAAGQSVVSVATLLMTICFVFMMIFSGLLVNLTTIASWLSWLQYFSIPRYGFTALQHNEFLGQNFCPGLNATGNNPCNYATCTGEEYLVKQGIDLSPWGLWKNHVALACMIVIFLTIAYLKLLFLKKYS

Regarding `OCCCBr`, the compound was classed as inactive in experiment [1], in experiment [2], in experiment [3], in [4], in experiment [5] and in [6]. The call in [7], in experiment [8], in experiment [9], in experiment [10], in experiment [11] and in experiment [12] was inactive. In addition, the compound was classed as inactive in [13], in experiment [14], in experiment [15], in experiment [16], in [17] and in experiment [18].
On to `Cc1ccc([N+](=O)[O-])cc1`, for which the call in [1], in experiment [3], in experiment [4], in experiment [5], in experiment [6] and in experiment [9] was inactive. Further, the outcome in experiment [10], in experiment [12], in [13], in [19], in experiment [14] and in [15] was inactive. For the same compound, the compound was called inactive in experiment [16] and in experiment [18]. The AC50 in experiment [2] is 9.92 µM (active); in [7] it was 2.47 µM (active); in [11], 13 µM (active).
Consider `CN(C)c1ccc(C(=O)c2ccc(N(C)C)cc2)cc1`, for which the AC50 in experiment [1] was 50 µM (active); in [2], 14.6 µM (active); in [14], 3.13 µM (active); in experiment [18], 50 µM (active). The outcome in [3], in experiment [4], in [5], in experiment [6], in [7] and in experiment [9] was inactive. Moreover, the compound was called inactive in experiment [10], in experiment [11], in experiment [12], in experiment [13], in experiment [15] and in [16]. The result in experiment [17] was inactive.
